Test results from PubChem BioAssay AID588689 (Southern Research Specialized Biocontainment Screening …, 2011).
Among all 340,000 compounds or so, about 1,000 (0.29%) were called active. Rule as the data show it: inconclusive = inhibition above about 29% without an active follow-up result; inactive = below that. Not all results are given here. Potency and affinity values are given separately.

Biological target: Genome polyprotein (Dengue virus type 2 (strain 16681-PDK53)) (UniProt P29991)
Test: Dengue-2 NS5 methyltransferase inhibitors, primary screen, biochemical, confirmation dose response (AID 588689)
Details: Dengue-2 NS5 methyltransferase capping enzyme assay, at 25 µM, stronger effect = higher value
[1] = measured here: pilot screen replicate inhibition

Row | Structure (SMILES) | inhibition | inhibition [1] [%]
1 | CCOc1ccc(C(=O)Cc2cc(OC)c(OC)cc2[N+](=O)[O-])cc1 | -1.39% (inactive) | 
2 | CCOc1ccc(N2C(=O)/C(=C\c3ccccc3OC)S(=O)(=O)C2c2cccc([N+](=O)[O-])c2)cc1 (stereo not given) | -7.02% (inactive) | 
3 | COc1ccc(C(=Cc2cc(OC)c(OC)cc2[N+](=O)[O-])C(=O)O)cc1 | -1.59% (inactive) | 
4 | COc1cc(C(=O)N2CCN(c3ccccc3)CC2)c([N+](=O)[O-])cc1OC | -3.88% (inactive) | 
5 | CCOC(=O)C1CCCN(C(=O)c2cn(C)c(=O)c3cc(OC)c(OC)cc23)C1 (stereo not given) | -5.65% (inactive) | 
6 | C#CCOCCOCCOCCNc1nc(N2CCOCC2)nc(N2CCN(C(=O)CCCCCCCCCCNC(=O)Cn3cc(CCCCCN)nn3)CC2)n1 | 9.92% (inactive) | 
7 | Cc1cc(Cl)ccc1OC(C)C(=O)N1CCCN(C(=O)C(C)Oc2ccc(Cl)cc2C)CC1 (stereo not given) | -1.34% (inactive) | 
8 | COc1ccc(C2(CNC(=O)CCC(=O)O)CCCC2)cc1OC | -1.37% (inactive) | -4.84
9 | O=C(O)c1ccc(-c2cccc(Cl)c2)o1 | -4.79% (inactive) | 
10 | Cc1[nH][nH]c(=O)c1C(c1ccc(-c2ccc(Cl)c(Cl)c2)o1)c1c(C)[nH][nH]c1=O | 61.3% (inactive) | 
11 | O=Cc1ccc(-c2ccc(F)cc2)o1 | -6.55% (inactive) | 
12 | Cc1[nH][nH]c(=O)c1C(c1ccc(-c2ccc(Cl)cc2)o1)c1c(C)[nH][nH]c1=O | 21% (inactive) | 
13 | CCC(OC(=O)c1nsc(Cl)c1Cl)C(=O)NCC1CCCO1 (stereo not given) | -4.98% (inactive) | 
14 | CCCc1cc(=O)oc2cc(C)cc(OC(C)C(=O)NCc3cccnc3)c12 (stereo not given) | -9.54% (inactive) | 
15 | NC(=O)Cn1c(O)c(N=NC(=O)CNC(=O)/C=C/c2ccccc2)c2ccccc21 | 3.88% (inactive) | 
16 | CC(C)CC(COCc1cccc(Cl)c1)N1CCN(C(=O)c2cccc(C(F)(F)F)c2)CCC1=O (stereo not given) | 0.79% (inactive) | 
17 | CCOc1ccccc1CN1CCNC(=O)C1CC(=O)NC1CCCCCC1 (stereo not given) | 7.85% (inactive) | 
18 | CC(C)CCn1c(SCC(=O)Nc2ccccc2C(F)(F)F)nc2nccnc2c1=O | -2.66% (inactive) | 
19 | CCOC(=O)C1CCN(S(=O)(=O)c2ccc(CNC(=O)c3ccccc3)s2)CC1 | -13.1% (inactive) | 
20 | COC(=O)Nc1ccc(S(=O)(=O)N2CCCC(C(=O)N3CC(C)OC(C)C3)C2)cc1 (stereo not given) | -5.54% (inactive) | 
21 | O=C(CSc1nnc2ccc(-c3ccccn3)nn12)Nc1ccc(F)cc1 | 2.75% (inactive) | 
22 | C[C@@H]1CN(C(=O)c2cc(COc3cccc(C(F)(F)F)c3)on2)C[C@H](C)O1 | -9.08% (inactive) | 
23 | COc1ccccc1C(=O)Nc1ccnn1C1CCN(Cc2cn(C)c3ccccc23)CC1 | -3.88% (inactive) | 

Row | Structure (SMILES) | inhibition | inhibition [1] [%]
24 | CCC(CC)=NNc1ccc([N+](=O)[O-])cc1[N+](=O)[O-] | -0.89% (inactive) | 
25 | C/C(CCC(=O)O)=N/Nc1ccc([N+](=O)[O-])cc1[N+](=O)[O-] | -3.25% (inactive) | 
26 | Cc1ccc(CN2CCN(CC(=O)NC(C)CCc3ccccc3)C2=O)cc1 (stereo not given) | -4.17% (inactive) | 
27 | CCCc1cc(=O)c2ccc(OCC(C)=O)cc2o1 | -9.24% (inactive) | 
28 | CC(C)N(CCNS(=O)(=O)c1ccc(Cl)cc1)C(C)C | 0.97% (inactive) | 
29 | COCCC(=O)NNS(=O)(=O)c1ccc(Cl)cc1 | 5.47% (inactive) | 
30 | CCOc1ccc(NC(=O)c2ccc(S(=O)(=O)N3CCOCC3)cc2)cc1 | 1.78% (inactive) | 
31 | CC(C(=O)O)N1C(=O)C2C3c4ccccc4C(c4ccccc43)[C@@H]2C1=O (stereo not given in full) | -2.61% (inactive) | 
32 | CN1C(=O)C2C3c4ccccc4C(c4ccccc43)[C@@H]2C1=O (stereo not given in full) | -1.31% (inactive) | 
33 | CCC(C(=O)O)P(=O)(c1ccc(Cl)cc1)c1ccc(Cl)cc1 (stereo not given) | -8.59% (inactive) | 
34 | COC1=CC(=O)C(OC)=C(OC)C1=O | 6.99% (inactive) | 
35 | CCCCCSc1nncc(=O)[nH]1 | 4.01% (inactive) | 
36 | COc1ccc(-c2cccc(NC(=O)c3cccs3)c2)nn1 | -3.63% (inactive) | 
37 | O=C(CSc1nc2ccccc2s1)Nc1cc(S(=O)(=O)N2CCOCC2)ccc1Cl | -0.74% (inactive) | 
38 | O=C1SCC(c2ccc(Cl)cc2Cl)=NN1Cc1nnc(-c2ccccc2)o1 | -1.48% (inactive) | 
39 | O=C(O)CSc1ncnc2c1sc1nc(-c3ccccc3)c3c(c12)CCC3 | 22.7% (inactive) | 
40 | O=c1[nH]cnc2c1sc1nc(-c3ccccc3)c3c(c12)CCCC3 | -9.17% (inactive) | 
41 | CCN(CC)c1ccc(S(=O)(=O)N2CCOCC2)cc1NC(=O)CSC(=S)N1CCCC1 | -4.86% (inactive) | 
42 | COCCN(C(=O)CSc1nnc(-c2cccc(Cl)c2)n1N)c1c(N)n(CC(C)C)c(=O)[nH]c1=O | -1.15% (inactive) | 
43 | C/C=N\NC(=O)CNC(=O)CNC(=O)c1ccccc1 | -9.83% (inactive) | 
44 | Oc1ccc(Cl)cc1CNC1CCCCC1 | -11.2% (inactive) | 
45 | Oc1ccc(CNC2CCCCC2)cc1 | -4.06% (inactive) | 
46 | CC(=O)NCCNC(=O)c1oc2ccccc2c1CSc1ncn[nH]1 | 0% (inactive) | 

Row | Structure (SMILES) | inhibition | inhibition [1] [%]
47 | Cc1cc(C)nc(N/N=C/c2ccccc2OCC(=O)O)n1 | 0% (inactive) | 
48 | COc1cccc(N=Cc2nc(-c3ccccc3)oc2OC(C)=O)c1 | -7.76% (inactive) | 
49 | COc1ccc(N=Cc2nc(-c3ccccc3)oc2OC(C)=O)cc1 | -15.3% (inactive) | 
50 | O=C1c2ccccc2C(=O)N1c1ccccc1 | -3.62% (inactive) | 
51 | COc1ccc(-c2noc(-c3ccccc3C(=O)NCc3ccco3)n2)cc1OC | -1.61% (inactive) | 
52 | CCOC(=O)N1CCN(C(=O)/C=C/c2ccc(OC)c(OC)c2)CC1 | -5.82% (inactive) | 
53 | COc1ccccc1/C=c1\sc2nc(-c3ccccc3OC)nn2c1=O | 5.01% (inactive) | 1.52
54 | CCOc1ccccc1/C=c1\sc2ncnn2c1=O | 3.42% (inactive) | 
55 | COc1ccccc1/C=C/C=c1\sc2nc(=O)c(Cc3ccccc3)nn2c1=O | -9.19% (inactive) | 
56 | COc1ccccc1/C=c1\sc2nc(-c3ccco3)nn2c1=O | 20.1% (inactive) | 
57 | Cc1cccc(NS(=O)(=O)c2ccc(NS(=O)(=O)c3cccs3)cc2)c1 | 13.3% (inactive) | 
58 | N#C/C=C/N1CCC(Cc2ccccc2)CC1 | -4.96% (inactive) | 
59 | N#CCCN(C(=O)COC(=O)Cc1ccc(Br)cc1)c1ccccc1 | -13.2% (inactive) | 
60 | CC(C)c1[nH]c(=O)c(C#N)c2c1CSC(C)(C)C2 | -6.61% (inactive) | 
61 | COc1ccc(C(CCN2CCOCC2)c2c(O)cc(OC)cc2OC)cc1 (stereo not given) | -0.7% (inactive) | 
62 | OCc1ccccc1CNCc1ccccc1 | -5.52% (inactive) | 
63 | Oc1ccccc1CNCc1ccccc1 | -2.38% (inactive) | 
64 | CSc1ncccc1C(=O)OCc1cccc([N+](=O)[O-])c1 | 0% (inactive) | 
65 | COc1ccc(NC(=O)N(C)C[C@@H]2OCc3cnnn3CCCC(=O)N([C@H](C)CO)C[C@H]2C)cc1 | 0.55% (inactive) | 
66 | Cc1ccc(C(=O)Nc2ccc3cn[nH]c3c2)cc1S(=O)(=O)N1CCOCC1 | -0.88% (inactive) | 
67 | CC(C)c1cc(=O)oc2c3c4c(cc12)CCCN4CCC3 | 0% (inactive) | 
68 | O=c1oc2c3c4c(cc2c2c1CCC2)OCCN4CCC3 | 24.7% (inactive) | 
69 | N/C(=N\OC(=O)CCC1CCCCC1)c1cccc([N+](=O)[O-])c1 | -1.88% (inactive) | 1.82

Row | Structure (SMILES) | inhibition | inhibition [1] [%]
70 | O=C(CSc1ccccc1)N1CCN(S(=O)(=O)c2ccccc2F)CC1 | 3.25% (inactive) | 
71 | CCCCn1c(NC(=O)c2ccco2)c(S(=O)(=O)c2ccc(C)cc2)c2nc3ccccc3nc21 | -64.2% (inactive) | 
72 | C=CCn1c(NC(=O)c2ccc(Br)o2)c(S(=O)(=O)c2ccccc2)c2nc3ccccc3nc21 | -4.19% (inactive) | 
73 | OCCC1CN(Cc2cnn(-c3ccccc3Cl)c2)CCN1Cc1ccsc1 (stereo not given) | -2.26% (inactive) | 
74 | CC(C)N(C(=O)[C@H]1C[C@H](CC(=O)NCCN2CCOCC2)C(=O)N2CCc3c([nH]c4cc(-c5ccco5)ccc34)[C@]12C)C(C)C | -6.51% (inactive) | 
75 | Cc1cccc(C2c3c(n(C)c(=O)n(C)c3=O)N=C3c4ccccc4C(=O)C32)c1 (stereo not given) | 2.3% (inactive) | 
76 | Cc1nn(-c2ccccc2)c(C)c1-c1ccccc1O | -5.22% (inactive) | -6.7
77 | O=C(O)COc1ccc2nsnc2c1Cl | -9.55% (inactive) | 
78 | C=C(CC)C(=O)c1ccc(OCC(=O)O)c(Cl)c1Cl | -3.73% (inactive) | 
79 | CCOCCCNCC(O)c1ccccc1 (stereo not given) | 0% (inactive) | 
80 | CC1(C)CC(=NO)CC(C)(C)N1 | 0% (inactive) | 
81 | COc1cc(C(=O)Nc2ccc(S(=O)(=O)Nc3ncccn3)cc2)c([N+](=O)[O-])cc1OC | 0.74% (inactive) | 
82 | Cc1cc(NS(=O)(=O)c2ccccc2)c([N+](=O)[O-])cc1C | 4.34% (inactive) | 
83 | COc1ccc([N+](=O)[O-])cc1NS(=O)(=O)c1ccccc1 | 5.1% (inactive) | 
84 | COc1ccc(S(=O)(=O)/N=C2/NC(=O)/C(=C\c3cc(OC)c(OC)cc3[N+](=O)[O-])S2)cc1 | 2.45% (inactive) | 
85 | Cc1ccc(/C=N/NC(=O)C(C)Oc2cccc3ccccc23)o1 (stereo not given) | -3.22% (inactive) | 
86 | CCC1(C)NC(=O)N(CC(=O)N2CCC(Cc3ccccc3)CC2)C1=O (stereo not given) | -9.76% (inactive) | 
87 | C/C(CC(C)C)=N/Nc1ccc([N+](=O)[O-])cc1[N+](=O)[O-] | -3.83% (inactive) | 
88 | CC(Cc1ccccc1)=NNc1ccc([N+](=O)[O-])cc1[N+](=O)[O-] | 10.5% (inactive) | 
89 | CC(=O)NC(C)c1nc2ccccc2n1C(C)C (stereo not given) | -3.46% (inactive) | 
90 | COc1ccc(/C=C/C=C2\NC(=S)NC2=O)cc1 | -2.15% (inactive) | 
91 | CC(/C=C1\NC(=S)NC1=O)=C\c1ccccc1 | -7.18% (inactive) | 
